Consider 39 compounds from PubChem BioAssay (NCATS).

Results filed as inconclusive are left out. Where a call stands in place of a potency, no number is given. Unmarked numbers belong to inactive results. Calls of active or inactive are those of the source. The call rests on the fitted dose curve; in most records, active means well fitted inhibition curve with a large enough effect; inconclusive means small, poorly fitted or top-dose-only effect; inactive means flat fitted curve, though single readings scatter.
Potency means the concentration at half of the fitted maximal effect.

The assay can be described thus: P-glycoprotein substrates identified in KB-8-5-11 adenocarcinoma cell line, qHTS therapeutic library screen (AID 1346987). Further: nearly all actives have a fitted effect of over 65% in size. The following applies: KB-8-5-11 (P-gp overexpressing) viability, CellTiter-Glo, 72 h; series mostly up to 44.5 µM. The method, boiled down:
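Luminescence from CellTiter-Glo, read 5 min after addition, quantified survival of KB-8-5-11 (P-gp-overexpressing) cells exposed to compounds for 72 h. AC50 was derived from concentration-response curves.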
In general terms: qHTS replaces the single test concentration by a dilution series.
On to `CC1=CC(=O)CC(C)(C)C1/C=C/C(C)O[C@@H]1O[C@H](CO)[C@@H](O)[C@H](O)[C@H]1O[C@@H]1OC[C@](O)(CO)[C@H]1O` (some centres undefined), for which the Potency result is “inactive”.

`COC1/C=C/C(C)(O)C(SCC(N)C(=O)O)CC(=O)OC(C)C(C)CC/C=C/1C` (centres undefined): the Potency result was “inactive”. As for `C[C@@H]1O[C@@H](O[C@H]2[C@H](O)[C@@H](O)[C@H](OC3CCC4(C)C5CCC(C)(C(CO)OC6OC(CO)C(O)C(O)C6O)CC5=CCC4C3(C)C)O[C@@H]2CO)[C@H](O)[C@H](O)[C@H]1O` (some centres undefined), the Potency result was “inactive”. On to `CC1=C(C(=O)O)/C(=C/CO[C@@H]2O[C@H](COC(=O)/C=C/c3ccc(O)cc3)[C@@H](O)[C@H](O)[C@H]2O)C(O)C1` (some centres undefined), for which the Potency result is “inactive”.

On to `CC1=C(COC2OC(CO)C(O)C(O)C2O)C(C(CO)C(=O)O)CC1` (centres undefined), for which the Potency result is “inactive”. Take `CN(C)c1nc(NC2CCC(NC(=O)c3ccc(F)c(F)c3)CC2)nc2ccccc12` (centres undefined): the Potency was 20.6 µM (active).

Consider `O=C(O)C1CN(Cc2ccc(-c3nc4cc(Cc5ccccc5F)ccc4s3)c(F)c2)C1`, for which the activity change, negative = cytotoxicity was 0.617% [at 9.29 µM]. Turning to `OC[C@H]1O[C@@H](O[C@H]2[C@H](OCCc3ccccc3)O[C@H](CO)[C@@H](O)[C@@H]2O)[C@H](O)[C@@H](O)[C@@H]1O`, the Potency entry is “inactive”. Consider `C=C1CCC2C(C)(C)C(O)CCC2(C)C1CCC(C)CCO` (centres undefined), for which the Potency entry was “inactive”. `CC(=O)CCC1=C(C)C(O[C@@H]2O[C@H](CO)[C@@H](O)[C@H](O)[C@H]2O)C(O)CC1(C)C` (some centres undefined): the Potency result was “inactive”. Regarding `CC1OC(OCC2OC(OC3CCC4(C)C(CCC5(C)C4CC=C4C6CC(C)(C)CCC6(C(=O)OC6OC(CO)C(O)C(O)C6O)CCC45C)C3(C)CO)C(O)C(O)C2O)C(O)C(O)C1O` (centres undefined), the outcome was “inactive [at 9.29 µM]”. Turning to `Nc1nc2c(c(N3CCNCC3)n1)CCC1=C2[C@@H]2CCCC[C@@H]2O1`, the Potency result is “inactive”. Consider `CCOc1cc(N2CCC(O)CC2)ccc1Nc1ncc2c(n1)N(C1CCCC1)CCC(=O)N2C`, for which the Potency is 11.6 µM (active). For the compound `CC1OC2OC(=O)C3(C)CC4=C(CO)C5=C(CC(=O)C4(C)C(C1=O)C23)C(C)(C)OC(=O)C5` (centres undefined), the Potency result is “inactive”.

In the case of `C=C1C(=O)O[C@H](CCC)[C@H]1C(=O)O`, the Potency result was “inactive”. As for `O=C(O)/C=C/c1cc2c(cc1O[C@@H]1O[C@H](CO)[C@@H](O)[C@H](O)[C@H]1O)OCO2`, the Potency entry is “inactive”. Take `CCN1CCN(Cc2ccc(NC(=O)Nc3ccc(Oc4cc(NC)ncn4)cc3)cc2C(F)(F)F)CC1`: the Potency entry is “inactive”. Regarding `C/C1=C\CCC2=C[C@@H](OC2=O)c2c(C)coc2C1`, the Potency entry is “inactive”. With `CC(C)[C@@H]1C(=O)N(S(C)(=O)=O)[C@@H]2CCN(C(=O)/C=C/CN3CCCCC3)[C@H]21`, the Potency result was “inactive”. On to `CC(=O)NCC(=O)N1C2CCC1c1cc(Nc3ncc(C(F)(F)F)c(NC4CCC4)n3)ccc12` (centres undefined), for which the Potency was 1.84 µM (active). `c1ccc(-c2ncc(CN3CCN(c4ncccn4)CC3)[nH]2)cc1`: the Potency entry was “inactive”.

For `CC(C)Oc1ccc(C(=O)NC(CNC(=O)CN(C)C)Cc2ccc(-c3cn4cccc(C(C)O)c4n3)cc2)cc1Cl` (centres undefined), the Potency is 6.51 µM (active). Take `CC(C)c1cc(C(=O)N2CC[C@@H](NC(=O)C3CC3)C2)n[nH]1`: the Potency result is “inactive”. Take `N[C@H]1Cc2ccccc2N(O)C1=O`: the Potency entry was “inactive”. Regarding `CC(C)(O)/C=C/C1=CC(=O)[C@@](C)(O)C[C@H]1O`, the Potency result is “inactive”. The same measure, in the same setting: next, `C/C=C/C(O)C1OC(=O)CC1Nc1ccc(C(=O)O)cc1` (centres undefined): “inactive”; `Cc1oc2ccccc2c1CNC(=O)NCc1cccs1`: “inactive”. With `C/C=C(\C)C(=O)O[C@H]1[C@@H](O[C@]2(COC(=O)CC(C)C)O[C@H](COC(=O)C(C)CC)[C@@H](OC(C)=O)[C@@H]2O)O[C@H](COC(C)=O)[C@@H](O)[C@@H]1O` (some centres undefined), the Potency entry was “inactive”. For `CC1C=CC2CCCCC2C1CCC1CC(O)CC(=O)O1` (centres undefined), the Potency result was “inactive”. The same measure, in the same setting: next, `CC(C)CCC(=O)CC1c2ccccc2C(=O)N1c1ccc2ccc(Cl)nc2n1` (centres undefined): “inactive”. For `C=C1CCC2C(C)(C(=O)O)CCCC2(C)C1CC/C(=C\CO)CO` (centres undefined), the Potency entry was “inactive”. `O=C1NC(=O)C(c2cn3c4c(cccc24)CCC3)C1c1c[nH]c2ccccc12` (centres undefined): the Potency was 1.3 µM (active).

`OCCc1ccc(O[C@@H]2O[C@H](CO)[C@@H](O)[C@H](O)[C@H]2O)cc1`: the Potency entry was “inactive”.

Consider `CC1CCC2(C(=O)O)CCC3(C)C(=CCC4C5(C)CCC(OC(=O)/C=C/c6ccccc6)C(C)(C)C5CCC43C)C2C1C` (centres undefined), for which the Potency entry was “inactive”. As for `CC/C=C\[C@H](O)[C@H](O)C1=C(C)C(=O)[C@]2(O1)C(=O)N[C@@](OC)(C(=O)c1ccccc1)[C@@H]2O`, the Potency entry is “inactive”. Regarding `CC(C)O[C@@H]1O[C@H](CO)[C@@H](O)[C@H](O)[C@H]1O`, the Potency entry is “inactive”. The same measure, in the same setting: under `CC1(C)[C@@H](O)CC[C@]2(C)[C@H]3CC=C4[C@@H]5C[C@](C)(C(=O)O)CC[C@]5(C)CC[C@@]4(C)[C@]3(C)CC[C@@H]12` stands “inactive”.

With `N#Cc1ccc(-c2cnc3[nH]cc(NC(=O)c4cccnc4)c3c2)cc1`, the Potency entry is “inactive”. Still for that read-out and setting: next, `COc1cc(N2CCC(N3CCN(C)CC3)CC2)ccc1Nc1ncc(Cl)c(-c2c[nH]c3ccccc23)n1`: 0.517 µM (active).
